Measured values published in PubChem BioAssay AID2783 (National Center for Advancing Translational Sciences (NCATS), 2010).
Results filed as inconclusive are left out. Calls of active or inactive are those of the source. The call rests on the fitted dose curve; in most records, active means well fitted inhibition curve with a large enough effect in the polarisation, with a control signal flat (not every such curve was filed as active); inconclusive means small, poorly fitted or top-dose-only effect, or effect the other way, or a change in a side signal; inactive means no such curve, though single readings can be large or run the other way; the % refers to the polarisation.

Target: Menin (Homo sapiens) (UniProt O00255)
Sequence (O00255 whole entry, looked up): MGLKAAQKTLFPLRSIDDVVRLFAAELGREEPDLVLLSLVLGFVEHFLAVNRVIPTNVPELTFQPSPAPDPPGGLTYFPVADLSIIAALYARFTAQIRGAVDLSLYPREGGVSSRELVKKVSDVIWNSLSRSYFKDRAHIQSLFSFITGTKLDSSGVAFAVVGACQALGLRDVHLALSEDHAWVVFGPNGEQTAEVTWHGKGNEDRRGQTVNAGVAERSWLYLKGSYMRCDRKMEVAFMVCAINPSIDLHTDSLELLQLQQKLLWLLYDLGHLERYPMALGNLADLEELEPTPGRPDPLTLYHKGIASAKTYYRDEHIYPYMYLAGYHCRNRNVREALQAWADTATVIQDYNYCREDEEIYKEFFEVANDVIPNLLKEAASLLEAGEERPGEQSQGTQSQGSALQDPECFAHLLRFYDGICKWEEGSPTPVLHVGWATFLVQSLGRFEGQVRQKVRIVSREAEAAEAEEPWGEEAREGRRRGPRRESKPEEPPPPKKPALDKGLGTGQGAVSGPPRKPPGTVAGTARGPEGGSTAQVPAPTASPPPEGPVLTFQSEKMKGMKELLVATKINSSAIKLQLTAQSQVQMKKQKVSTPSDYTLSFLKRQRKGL
Assay: Confirmation of Inhibitors Targeting the Menin-MLL Interaction in MLL Related Leukemias: Competition With Fluorescein Labeled MLL-derived Peptide
Conditions: Fluorescence polarization, fluorescein-MLL peptide displacement from menin; series mostly up to 100 µM

outcome, inactive:
Cc1cc2c(c(=O)n1Cc1ccccc1)C1O[C@](c3ccsc3)(Cc3cc(C#N)ccc31)O2
COc1ccccc1CC(=O)Nc1ccc(-c2noc(COc3ccc(Br)cc3)n2)cc1
CCC(=O)Nc1ccc(-c2cc(-c3ccccc3)nc(-c3ccc(NC(=O)CC)cc3)n2)cc1
CCOC(=O)c1sc(NC(=O)Nc2ccc(Cl)cc2)nc1C
COC(=O)C1[C@H]2SC(C)(C)C(C(=O)OC)N2C(=O)N1Cc1nc2ccccc2s1 (stereo not given in full)
COC(=O)c1cc(CNC(=O)CCCSc2ccccc2)ccc1OC
O=C(N/N=C/c1cn(-c2ccccc2)nc1-c1cc2ccccc2o1)c1ccccc1Br
CN(C)CCCNCC(=O)c1c(-c2ccccc2)n(C)c2ccccc12
CCOC(=O)N1CCN(C(=O)c2oc3ccc(S(=O)(=O)N(CC)CC)cc3c2C)CC1
COc1ccc2[nH]c(=O)c(CN(Cc3cccs3)C(=S)Nc3cccc(C)c3)cc2c1
O=C(Nc1cc(Br)ccc1O)c1cc(-c2cccs2)on1
Cc1c(CCOC(=O)CC23CC4CC(CC(C)(C4)C2)C3)sc[n+]1Cc1ccc([N+](=O)[O-])cc1
COc1cc(OC)c2ccc(=O)oc2c1C(CCN1CCOCC1)c1ccc(N(C)C)cc1 (stereo not given)
CCOC(=O)N1CCN(CCC(=O)c2ccc(Br)cc2)CC1
CCC(=O)NC(=S)Nc1ccc(-c2nc3ccc(C)cc3s2)cc1
CN(C)CCCOc1ccc2c(c1)Sc1ccccc1CC2=O
Cn1c(=O)[nH]c(=O)c2c1nc(Br)n2CCSc1nc2ccccc2o1
CCOC(=O)C1CCN(CC(O)COCc2ccccc2)CC1 (stereo not given)
COc1ccccc1NS(=O)(=O)c1cc(NC(=O)Nc2ccc(Cl)cc2Cl)ccc1N1CCCCC1
CCC(=O)NC(=S)Nc1ccc(NC(=S)NC(=O)c2ccc(C)cc2)cc1
CCn1ncc(C(=O)Nc2cc(C)on2)c1C
O=C(NNCS(=O)(=O)O)c1ccncc1
COc1ccc(CC(=O)Nc2ccc(-c3nnc(-c4ccccc4)o3)cc2)cc1
COc1ccc(CNC(=O)C(c2ccc(O)cc2)N(Cc2ccco2)C(=O)c2snc(C(N)=O)c2N)cc1 (stereo not given)
Cc1[nH][nH]c(=O)c1C(c1c(C)[nH][nH]c1=O)c1cn(Cc2ccccc2Cl)c2ccccc12
CN(C)/C=C(/C(=O)c1ccc(Cl)cc1)S(=O)(=O)c1ccc(Cl)cc1
O=C(CCC1CCCCC1)NCCN1C2=NC[C@H](Cc3ccc(O)cc3)N2C[C@H]1Cc1ccc(O)cc1
Fc1ccccc1C1c2cccn2CCN1C(=S)Nc1ccc(Br)cc1 (stereo not given)
COc1ccc(/C=C(\C#N)C(=O)NCc2ccccc2)cc1
CC(C)Sc1nc(N2CCOCC2)c2c3c(sc2n1)COC(C)(C)C3
Cc1ccc(NC(=O)CN(C)C(=O)COc2cccc3cccnc23)cc1
O=C(Nc1ccc2c(c1)OCO2)c1ccccc1
Cc1ccc(/C=C2\SC(=S)N(CC(=O)Nc3ncc(Cc4ccccc4Cl)s3)C2=O)cc1
Cc1[nH]nc(-c2ccc(OCc3cnn(-c4ccccc4)c3)c(C)c2O)c1Oc1ccccc1
COc1ccc(OC)c(C(c2c(C)[nH][nH]c2=O)c2c(C)[nH][nH]c2=O)c1
